Assay results taken from the supplement of paper PMC11732987, “Enantioselective OTUD7B fragment discovery through chemoproteomics screening and high-throughput optimisation” (Communications Chemistry, 2025).

How the values were obtained:
Test in all cases: log2 ratio of Biotin-Ahx-Ub-VS probe labelling (fragment/DMSO); higher = less target engagement (more negative = stronger competition), active = hit call of the paper (q ≤ 0.05, log2 ratio ≤ -1)
Conditions in all cases: compound concentration: 200 uM; treatment time: 3 h
USP42 = target: T1, USP42 (UniProt Q9H9J4)
T1 sequence (whole entry): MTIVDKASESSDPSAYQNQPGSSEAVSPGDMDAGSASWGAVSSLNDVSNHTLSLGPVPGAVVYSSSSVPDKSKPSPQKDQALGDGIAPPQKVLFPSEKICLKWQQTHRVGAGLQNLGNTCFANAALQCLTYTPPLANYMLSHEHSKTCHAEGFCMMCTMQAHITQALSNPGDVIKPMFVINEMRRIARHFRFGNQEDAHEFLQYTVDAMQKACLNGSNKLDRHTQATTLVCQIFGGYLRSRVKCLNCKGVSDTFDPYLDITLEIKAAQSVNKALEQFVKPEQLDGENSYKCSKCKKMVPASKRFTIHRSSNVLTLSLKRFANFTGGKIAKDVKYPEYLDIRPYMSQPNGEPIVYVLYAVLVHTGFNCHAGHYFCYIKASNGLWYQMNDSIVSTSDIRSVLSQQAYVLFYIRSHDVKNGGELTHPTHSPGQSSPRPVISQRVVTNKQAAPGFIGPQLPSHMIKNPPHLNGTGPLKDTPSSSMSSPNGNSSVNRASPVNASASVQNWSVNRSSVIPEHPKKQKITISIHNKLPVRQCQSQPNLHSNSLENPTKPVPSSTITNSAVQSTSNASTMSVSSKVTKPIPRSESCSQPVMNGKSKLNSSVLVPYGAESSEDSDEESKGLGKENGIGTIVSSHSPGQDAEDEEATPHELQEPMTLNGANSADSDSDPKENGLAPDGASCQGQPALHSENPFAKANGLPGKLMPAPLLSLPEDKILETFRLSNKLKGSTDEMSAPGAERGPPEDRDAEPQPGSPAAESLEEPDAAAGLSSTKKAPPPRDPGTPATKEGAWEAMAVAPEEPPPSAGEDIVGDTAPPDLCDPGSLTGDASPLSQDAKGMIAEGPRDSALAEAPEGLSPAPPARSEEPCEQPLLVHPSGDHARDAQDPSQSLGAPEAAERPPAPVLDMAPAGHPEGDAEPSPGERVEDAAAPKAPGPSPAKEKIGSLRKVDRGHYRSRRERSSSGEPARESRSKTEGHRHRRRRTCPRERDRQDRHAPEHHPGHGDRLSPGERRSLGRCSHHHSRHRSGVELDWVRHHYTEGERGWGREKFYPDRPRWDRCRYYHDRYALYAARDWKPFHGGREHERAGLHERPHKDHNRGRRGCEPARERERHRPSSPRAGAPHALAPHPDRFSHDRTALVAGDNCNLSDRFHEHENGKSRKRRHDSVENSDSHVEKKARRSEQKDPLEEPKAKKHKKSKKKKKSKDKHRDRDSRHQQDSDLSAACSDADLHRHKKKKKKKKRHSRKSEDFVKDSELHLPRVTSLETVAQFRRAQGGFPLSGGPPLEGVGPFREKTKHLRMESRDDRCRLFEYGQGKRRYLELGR
In short: (§1)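 Using Biotin-Ahx-Ub-VS at 0.5 µM final for 1 h, DUBs were labelled in HEK293T lysate (495 µg per sample) that had first been treated in triplicate with fragment at 200 µM or vehicle for 3 h. NeutrAvidin enrichment, LysC and trypsin digestion and diaPASEF LC-MS/MS followed. Spectronaut label-free quantities were global-median-normalised. Values are average log2 fragment/vehicle ratios by unpaired t-test, using proteins with ≥2 unique peptides.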

USP46 = USP46 (UniProt P62068)
In short: as §1

USP47 = target: T2, USP47 (UniProt Q96K76)
T2 sequence (whole entry): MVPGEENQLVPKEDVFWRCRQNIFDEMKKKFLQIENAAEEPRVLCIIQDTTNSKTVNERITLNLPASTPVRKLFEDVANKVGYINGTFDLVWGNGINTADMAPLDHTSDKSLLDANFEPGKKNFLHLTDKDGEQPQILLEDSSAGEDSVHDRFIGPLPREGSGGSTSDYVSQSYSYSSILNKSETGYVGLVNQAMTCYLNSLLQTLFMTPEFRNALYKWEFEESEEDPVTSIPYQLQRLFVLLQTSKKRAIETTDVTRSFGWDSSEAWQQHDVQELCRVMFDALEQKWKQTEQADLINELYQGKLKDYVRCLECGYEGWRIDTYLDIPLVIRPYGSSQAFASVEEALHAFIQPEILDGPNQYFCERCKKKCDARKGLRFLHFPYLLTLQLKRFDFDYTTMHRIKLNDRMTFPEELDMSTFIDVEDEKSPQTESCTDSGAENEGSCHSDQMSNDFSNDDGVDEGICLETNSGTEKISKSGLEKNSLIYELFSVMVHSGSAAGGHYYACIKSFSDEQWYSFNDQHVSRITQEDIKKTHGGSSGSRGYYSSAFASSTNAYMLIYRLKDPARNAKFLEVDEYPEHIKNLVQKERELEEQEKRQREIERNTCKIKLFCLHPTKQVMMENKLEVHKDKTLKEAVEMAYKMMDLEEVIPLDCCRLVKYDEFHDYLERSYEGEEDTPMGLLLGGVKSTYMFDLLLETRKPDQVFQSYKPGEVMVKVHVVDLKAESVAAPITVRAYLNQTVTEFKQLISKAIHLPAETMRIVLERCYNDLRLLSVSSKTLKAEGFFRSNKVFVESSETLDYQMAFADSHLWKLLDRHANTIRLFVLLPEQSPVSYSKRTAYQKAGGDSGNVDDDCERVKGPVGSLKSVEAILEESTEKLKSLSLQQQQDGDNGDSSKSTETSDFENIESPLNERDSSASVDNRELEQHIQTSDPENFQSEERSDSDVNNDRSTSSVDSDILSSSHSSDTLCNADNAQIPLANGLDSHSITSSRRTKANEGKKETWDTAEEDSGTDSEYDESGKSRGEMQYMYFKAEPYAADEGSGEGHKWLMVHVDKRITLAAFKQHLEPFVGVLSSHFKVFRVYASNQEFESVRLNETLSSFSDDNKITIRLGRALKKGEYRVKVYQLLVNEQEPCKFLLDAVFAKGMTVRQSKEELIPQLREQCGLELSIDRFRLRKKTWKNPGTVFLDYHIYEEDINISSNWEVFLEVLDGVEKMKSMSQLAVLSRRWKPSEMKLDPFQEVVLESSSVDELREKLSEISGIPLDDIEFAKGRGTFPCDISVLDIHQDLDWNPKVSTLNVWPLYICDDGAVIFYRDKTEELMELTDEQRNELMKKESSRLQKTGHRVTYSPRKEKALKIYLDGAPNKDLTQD
In short: as §1

USP48 = target: T3, USP48 (UniProt Q86UV5)
T3 sequence (whole entry): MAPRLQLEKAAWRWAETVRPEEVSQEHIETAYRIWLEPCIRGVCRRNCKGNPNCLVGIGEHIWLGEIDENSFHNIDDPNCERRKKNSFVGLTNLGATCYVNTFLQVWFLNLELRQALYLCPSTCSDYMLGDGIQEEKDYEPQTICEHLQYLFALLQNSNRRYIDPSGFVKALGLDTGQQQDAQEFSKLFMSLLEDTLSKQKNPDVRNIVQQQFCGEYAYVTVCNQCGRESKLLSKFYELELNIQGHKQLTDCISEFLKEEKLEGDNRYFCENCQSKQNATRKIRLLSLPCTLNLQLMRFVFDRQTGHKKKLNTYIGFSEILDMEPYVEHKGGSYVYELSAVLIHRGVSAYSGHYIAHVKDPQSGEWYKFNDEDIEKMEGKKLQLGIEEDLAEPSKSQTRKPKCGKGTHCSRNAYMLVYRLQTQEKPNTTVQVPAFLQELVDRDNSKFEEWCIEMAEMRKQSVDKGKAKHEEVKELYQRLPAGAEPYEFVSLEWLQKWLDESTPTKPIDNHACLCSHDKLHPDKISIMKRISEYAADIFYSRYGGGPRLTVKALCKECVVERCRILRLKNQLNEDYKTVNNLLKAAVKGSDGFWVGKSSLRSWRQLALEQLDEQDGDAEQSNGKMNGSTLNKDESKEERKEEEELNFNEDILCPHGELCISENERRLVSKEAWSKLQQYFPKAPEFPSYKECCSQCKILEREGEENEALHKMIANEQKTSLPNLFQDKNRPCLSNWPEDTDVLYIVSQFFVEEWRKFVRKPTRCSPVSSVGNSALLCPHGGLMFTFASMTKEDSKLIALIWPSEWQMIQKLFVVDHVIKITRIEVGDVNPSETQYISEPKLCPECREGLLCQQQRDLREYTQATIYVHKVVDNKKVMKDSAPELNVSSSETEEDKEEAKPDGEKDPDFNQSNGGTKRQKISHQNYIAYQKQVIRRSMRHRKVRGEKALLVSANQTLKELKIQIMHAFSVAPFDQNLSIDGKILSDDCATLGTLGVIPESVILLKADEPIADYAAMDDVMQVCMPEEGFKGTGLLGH
In short: as §1

USP5 = target: T4, USP5 (UniProt P45974)
T4 sequence (whole entry): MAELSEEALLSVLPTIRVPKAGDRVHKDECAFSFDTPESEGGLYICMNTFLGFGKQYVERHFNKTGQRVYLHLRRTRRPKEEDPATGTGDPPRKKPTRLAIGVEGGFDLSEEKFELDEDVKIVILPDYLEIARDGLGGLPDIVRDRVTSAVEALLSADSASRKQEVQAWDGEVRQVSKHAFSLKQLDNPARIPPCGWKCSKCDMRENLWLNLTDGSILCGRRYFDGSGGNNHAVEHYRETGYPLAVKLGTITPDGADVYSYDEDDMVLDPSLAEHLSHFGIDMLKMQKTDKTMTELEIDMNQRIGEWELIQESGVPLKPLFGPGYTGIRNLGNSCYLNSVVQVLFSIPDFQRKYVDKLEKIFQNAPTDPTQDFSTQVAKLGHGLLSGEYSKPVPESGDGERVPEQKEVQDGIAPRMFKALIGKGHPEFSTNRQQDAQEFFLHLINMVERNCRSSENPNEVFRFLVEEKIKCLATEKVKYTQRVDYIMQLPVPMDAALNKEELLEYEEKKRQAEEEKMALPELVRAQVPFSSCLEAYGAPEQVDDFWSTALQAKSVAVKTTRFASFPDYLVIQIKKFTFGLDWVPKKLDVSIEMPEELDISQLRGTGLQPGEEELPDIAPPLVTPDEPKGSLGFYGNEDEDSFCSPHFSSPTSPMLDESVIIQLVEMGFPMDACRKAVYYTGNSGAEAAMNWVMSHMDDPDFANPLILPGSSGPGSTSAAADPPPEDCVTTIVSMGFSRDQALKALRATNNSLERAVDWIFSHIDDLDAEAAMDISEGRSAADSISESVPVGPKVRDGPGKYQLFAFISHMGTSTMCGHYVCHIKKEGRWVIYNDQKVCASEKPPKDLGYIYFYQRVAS
In short: as §1

USP54 = USP54 (UniProt Q70EL1)
In short: as §1

USP7 = USP7 (UniProt Q93009)
In short: as §1

USP8 = target: T5, USP8 (UniProt P40818)
T5 sequence (whole entry): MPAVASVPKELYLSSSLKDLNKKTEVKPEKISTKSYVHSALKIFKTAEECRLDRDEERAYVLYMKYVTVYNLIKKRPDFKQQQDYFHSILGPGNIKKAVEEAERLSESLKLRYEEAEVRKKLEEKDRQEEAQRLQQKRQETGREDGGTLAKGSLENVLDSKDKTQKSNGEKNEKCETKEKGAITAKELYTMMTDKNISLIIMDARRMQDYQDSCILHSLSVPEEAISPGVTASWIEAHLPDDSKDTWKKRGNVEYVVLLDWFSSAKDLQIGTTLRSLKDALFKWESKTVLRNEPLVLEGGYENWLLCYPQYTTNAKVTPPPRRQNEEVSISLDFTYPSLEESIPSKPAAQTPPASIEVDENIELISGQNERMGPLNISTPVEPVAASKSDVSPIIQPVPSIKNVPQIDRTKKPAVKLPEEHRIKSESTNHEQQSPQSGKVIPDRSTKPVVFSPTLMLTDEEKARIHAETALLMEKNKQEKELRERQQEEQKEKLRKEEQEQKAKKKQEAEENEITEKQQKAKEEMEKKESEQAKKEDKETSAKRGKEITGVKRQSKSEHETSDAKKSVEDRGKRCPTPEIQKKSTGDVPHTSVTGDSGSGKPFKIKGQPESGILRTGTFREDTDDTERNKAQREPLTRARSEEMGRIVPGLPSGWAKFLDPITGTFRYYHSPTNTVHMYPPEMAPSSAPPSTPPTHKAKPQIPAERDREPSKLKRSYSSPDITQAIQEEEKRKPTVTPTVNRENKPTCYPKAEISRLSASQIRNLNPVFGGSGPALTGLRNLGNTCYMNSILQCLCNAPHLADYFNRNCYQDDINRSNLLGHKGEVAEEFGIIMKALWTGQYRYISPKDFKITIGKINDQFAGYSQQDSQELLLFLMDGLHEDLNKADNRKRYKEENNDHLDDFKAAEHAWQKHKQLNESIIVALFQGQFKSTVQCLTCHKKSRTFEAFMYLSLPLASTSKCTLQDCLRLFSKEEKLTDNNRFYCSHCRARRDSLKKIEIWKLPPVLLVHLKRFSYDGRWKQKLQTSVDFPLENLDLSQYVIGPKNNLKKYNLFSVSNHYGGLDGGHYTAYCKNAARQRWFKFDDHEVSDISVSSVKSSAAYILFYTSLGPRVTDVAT
In short: as §1

USP9X = USP9X (UniProt Q93008)
In short: as §1

UniProt O00487 = target: UniProt O00487
In short: as §1

Measured: log2 ratio of Biotin-Ahx-Ub-VS probe labelling

USP7, sequence (Q93009 whole entry, looked up): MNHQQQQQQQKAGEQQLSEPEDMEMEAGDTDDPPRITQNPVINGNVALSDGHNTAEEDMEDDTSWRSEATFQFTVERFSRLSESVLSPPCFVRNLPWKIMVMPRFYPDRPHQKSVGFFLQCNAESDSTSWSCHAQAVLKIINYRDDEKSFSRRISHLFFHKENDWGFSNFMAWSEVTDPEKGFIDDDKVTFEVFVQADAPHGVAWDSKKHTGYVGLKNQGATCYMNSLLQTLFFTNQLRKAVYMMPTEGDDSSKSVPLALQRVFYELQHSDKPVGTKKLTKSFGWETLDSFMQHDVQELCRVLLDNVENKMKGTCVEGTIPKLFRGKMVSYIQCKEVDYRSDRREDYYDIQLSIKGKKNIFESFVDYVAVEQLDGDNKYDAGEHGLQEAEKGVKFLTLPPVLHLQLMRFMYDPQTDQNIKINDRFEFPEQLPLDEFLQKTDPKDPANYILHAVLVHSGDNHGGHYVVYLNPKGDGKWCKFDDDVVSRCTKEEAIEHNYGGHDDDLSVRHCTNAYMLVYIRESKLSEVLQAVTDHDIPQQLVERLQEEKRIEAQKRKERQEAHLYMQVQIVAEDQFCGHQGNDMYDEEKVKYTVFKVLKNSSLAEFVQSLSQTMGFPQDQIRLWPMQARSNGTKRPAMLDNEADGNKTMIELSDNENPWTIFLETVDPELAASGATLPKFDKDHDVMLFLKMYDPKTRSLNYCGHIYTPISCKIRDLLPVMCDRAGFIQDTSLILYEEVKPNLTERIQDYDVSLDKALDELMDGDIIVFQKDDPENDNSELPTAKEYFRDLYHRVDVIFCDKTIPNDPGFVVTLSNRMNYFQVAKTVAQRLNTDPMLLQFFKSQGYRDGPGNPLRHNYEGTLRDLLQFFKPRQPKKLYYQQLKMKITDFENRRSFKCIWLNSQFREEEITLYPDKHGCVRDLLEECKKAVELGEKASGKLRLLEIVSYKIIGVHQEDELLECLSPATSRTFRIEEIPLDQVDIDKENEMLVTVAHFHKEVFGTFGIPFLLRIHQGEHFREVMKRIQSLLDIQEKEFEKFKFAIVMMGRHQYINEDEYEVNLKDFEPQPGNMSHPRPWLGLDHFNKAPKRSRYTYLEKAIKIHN
USP46, sequence (P62068 whole entry): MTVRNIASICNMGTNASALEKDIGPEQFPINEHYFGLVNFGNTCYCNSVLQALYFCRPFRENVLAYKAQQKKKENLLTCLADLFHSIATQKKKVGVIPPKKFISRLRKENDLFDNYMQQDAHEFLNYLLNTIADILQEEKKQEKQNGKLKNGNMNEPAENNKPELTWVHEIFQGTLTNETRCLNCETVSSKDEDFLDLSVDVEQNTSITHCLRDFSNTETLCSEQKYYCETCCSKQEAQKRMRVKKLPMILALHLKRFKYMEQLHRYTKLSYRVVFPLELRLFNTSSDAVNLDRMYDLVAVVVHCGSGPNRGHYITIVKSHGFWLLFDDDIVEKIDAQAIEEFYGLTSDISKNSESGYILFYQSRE
USP54, sequence (Q70EL1 whole entry): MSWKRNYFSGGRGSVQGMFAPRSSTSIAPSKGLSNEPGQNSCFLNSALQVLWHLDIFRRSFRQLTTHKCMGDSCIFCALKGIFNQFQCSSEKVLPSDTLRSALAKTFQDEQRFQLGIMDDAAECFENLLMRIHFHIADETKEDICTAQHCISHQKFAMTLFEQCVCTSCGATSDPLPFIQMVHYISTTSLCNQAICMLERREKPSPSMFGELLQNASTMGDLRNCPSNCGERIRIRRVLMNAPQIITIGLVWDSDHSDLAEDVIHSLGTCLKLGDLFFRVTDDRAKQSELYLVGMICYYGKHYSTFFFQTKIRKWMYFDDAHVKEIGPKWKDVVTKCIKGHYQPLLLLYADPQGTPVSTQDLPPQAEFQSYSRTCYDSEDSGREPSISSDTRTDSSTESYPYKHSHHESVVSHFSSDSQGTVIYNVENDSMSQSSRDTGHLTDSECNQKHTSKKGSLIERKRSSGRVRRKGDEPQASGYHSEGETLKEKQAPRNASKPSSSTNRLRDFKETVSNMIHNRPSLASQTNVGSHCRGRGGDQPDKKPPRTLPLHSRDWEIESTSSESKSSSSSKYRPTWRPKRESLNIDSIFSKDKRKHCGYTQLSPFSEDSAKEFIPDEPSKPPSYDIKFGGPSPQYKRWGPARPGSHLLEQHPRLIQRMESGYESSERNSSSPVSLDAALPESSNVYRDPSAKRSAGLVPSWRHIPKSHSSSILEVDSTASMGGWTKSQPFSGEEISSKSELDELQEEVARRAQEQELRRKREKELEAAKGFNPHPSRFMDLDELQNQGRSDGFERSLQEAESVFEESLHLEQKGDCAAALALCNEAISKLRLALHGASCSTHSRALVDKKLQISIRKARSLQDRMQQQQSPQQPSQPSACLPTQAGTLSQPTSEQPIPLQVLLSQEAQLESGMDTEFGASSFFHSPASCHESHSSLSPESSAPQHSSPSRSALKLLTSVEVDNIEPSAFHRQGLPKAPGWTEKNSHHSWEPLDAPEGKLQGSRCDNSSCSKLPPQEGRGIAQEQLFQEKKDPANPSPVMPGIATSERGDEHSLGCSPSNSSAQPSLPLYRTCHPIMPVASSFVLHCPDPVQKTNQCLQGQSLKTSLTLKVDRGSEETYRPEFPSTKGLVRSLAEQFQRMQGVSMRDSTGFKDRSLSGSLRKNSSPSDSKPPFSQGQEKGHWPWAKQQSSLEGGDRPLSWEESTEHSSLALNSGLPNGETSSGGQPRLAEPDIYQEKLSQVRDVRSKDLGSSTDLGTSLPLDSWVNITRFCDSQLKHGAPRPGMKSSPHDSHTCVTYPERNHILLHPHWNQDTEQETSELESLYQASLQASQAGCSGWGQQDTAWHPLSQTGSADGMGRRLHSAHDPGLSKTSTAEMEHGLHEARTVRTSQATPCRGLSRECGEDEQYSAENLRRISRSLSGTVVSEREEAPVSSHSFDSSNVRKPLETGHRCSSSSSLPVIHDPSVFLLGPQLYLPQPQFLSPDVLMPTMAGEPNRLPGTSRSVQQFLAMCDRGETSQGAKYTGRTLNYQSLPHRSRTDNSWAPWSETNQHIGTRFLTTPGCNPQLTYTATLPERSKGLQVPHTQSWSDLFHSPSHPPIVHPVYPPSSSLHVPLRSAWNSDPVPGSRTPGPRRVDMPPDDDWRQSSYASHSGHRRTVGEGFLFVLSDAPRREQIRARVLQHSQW
UniProt O00487, sequence (O00487 whole entry): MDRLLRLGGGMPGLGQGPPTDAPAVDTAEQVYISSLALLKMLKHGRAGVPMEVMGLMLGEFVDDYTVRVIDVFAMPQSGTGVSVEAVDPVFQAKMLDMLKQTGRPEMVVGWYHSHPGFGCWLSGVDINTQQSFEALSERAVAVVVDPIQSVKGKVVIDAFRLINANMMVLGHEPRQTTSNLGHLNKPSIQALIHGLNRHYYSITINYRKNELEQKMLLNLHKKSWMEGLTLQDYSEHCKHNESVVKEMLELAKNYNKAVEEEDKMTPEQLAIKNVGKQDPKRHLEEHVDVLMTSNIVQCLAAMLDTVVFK

O=C(CCl)NC1(c2ccc3c(c2)OCCO3)CCCC1
inactive: USP42 -0.0517 | USP46 -0.105 | USP47 -0.898 | USP48 -0.261 | USP5 0.179 | USP54 1.09 | USP7 -0.305 | USP8 -0.374 | USP9X -0.378 | UniProt O00487 -0.176

CCN(C(=O)CCl)C1CCCCC1
inactive: USP42 0.177 | USP46 -0.202 | USP47 -0.157 | USP48 -0.238 | USP5 0.443 | USP54 0.0425 | USP7 -0.372 | USP8 0.0715 | USP9X -0.0791 | UniProt O00487 0.0502

O=C(CCl)NCCc1ccc2c(c1)OCCO2
inactive: USP42 0.217 | USP46 0.147 | USP47 0.109 | USP48 -0.413 | USP5 -0.336 | USP54 0.647 | USP7 -0.433 | USP8 0.0104 | USP9X -0.26 | UniProt O00487 -0.093
